Assay results as given in PubChem BioAssay (Tox21).
Results filed as inconclusive are left out. The source made the active and inactive calls. Unless noted, the call rests on the fitted dose curve; in most records, active means well fitted curve in the direction sought with a large enough effect in the repeat runs; inconclusive means weak or mixed curves; inactive means no such curve, though single readings can be large; an effect the other way counts as inactive or inconclusive.

Assays:
[1] = qHTS assay to identify small molecule agonists of the peroxisome proliferator-activated receptor delta (PPARd) signaling pathway - cell viability counter screen (AID 743211); further: nearly all actives have a fitted effect of over 55% in size
Summary of the method: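 In the same wells used for beta-lactamase reporter measurement, cytotoxicity is scored by CellTiter-Glo. HEK293H PPARd-bla cells receive compound for 17 h at 37C following a 5 h settling period.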

[2] = qHTS assay to identify small molecule antagonists of the peroxisome proliferator-activated receptor delta (PPARd) signaling pathway - cell viability counter screen (AID 743213); further: nearly all actives have a fitted effect of over 50% in size
Summary of the method: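 Same-well viability: cells pre-incubated 5 h, dosed with compound plus 300 nM L165041, kept 17 h at 37 C, FRET substrate 2 h RT, then CellTiter-Glo 30 min RT and luminescence.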

[3] = target: Bile acid receptor (Homo sapiens) (UniProt Q96RI1); test: qHTS assay to identify small molecule antagonists of the farnesoid-X-receptor (FXR) signaling pathway (AID 743217; active means well fitted inhibition curve with a large enough effect in the signal ratio in the repeat runs, not every such curve was filed as active; the % refers to the signal ratio)
Summary of the method: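 Screen of the Tox21 10K library in quantitative HTS format using FXR-UAS-bla HEK 293T reporter cells. Agonist chenodeoxycholic acid, 50 uM final, added with compounds; 16 h incubation at 37 °C; beta-lactamase FRET fluorescence measured.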

[4] = qHTS assay to identify small molecule agonists of the farnesoid-X-receptor (FXR) signaling pathway - cell viability counter screen (AID 743218); further: nearly all actives have a fitted effect of over 45% in size
Summary of the method: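 Viability of FXR-bla HEK 293T cells is measured by ATP-based CellTiter-Glo luminescence following 16 h compound treatment at 37 C and a prior 2 h room-temperature beta-lactamase substrate step.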

[5] = target: Bile acid receptor (Homo sapiens) (UniProt Q96RI1); test: qHTS assay to identify small molecule agonists of the farnesoid-X-receptor (FXR) signaling pathway (AID 743220; active means well fitted activation curve with a large enough effect in the signal ratio in the repeat runs, not every such curve was filed as active; the % refers to the signal ratio)
Summary of the method: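 FXR-UAS-bla HEK 293T cells carrying a UAS-driven beta-lactamase reporter were plated for 5 h at 37C/5% CO2, then exposed to DMSO-dissolved Tox21 10K compounds for 16 h at 37C. A LiveBLAzer B/G FRET substrate was loaded for 2 h at room temperature before fluorescence reading.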

[6] = qHTS assay to identify small molecule antagonists of the farnesoid-X-receptor (FXR) signaling pathway - cell viability counter screen (AID 743221; active means well fitted cell-killing curve with a large enough effect in the repeat runs, not every such curve was filed as active; further: nearly all actives have a fitted effect of over 50% in size)
Summary of the method: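 Here viability was scored by luminescence after CellTiter-Glo addition to wells already read for beta-lactamase. Prior treatment: compound plus CDCA (50 uM final), 16 h, 37 C, HEK 293T FXR-bla cells.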

[7] = target: Vitamin D3 receptor (Homo sapiens) (UniProt P11473); test: qHTS assay to identify small molecule agonists of the vitamin D receptor (VDR) signaling pathway (AID 743222; calls by dose curve)
Summary of the method: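 Fluorescence from cleaved LiveBLAzer B/G FRET substrate served as readout. VDR-bla cells had been treated 16 h at 37C with test compounds in DMSO, following a 4 h settling period, and substrate was loaded for 2 h at RT.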

[8] = target: Vitamin D3 receptor (Homo sapiens) (UniProt P11473); test: qHTS assay to identify small molecule antagonists of the vitamin D receptor (VDR) signaling pathway (AID 743223; active means well fitted inhibition curve with a large enough effect in the signal ratio in the repeat runs, not every such curve was filed as active; the % refers to the signal ratio)
Summary of the method: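 Inhibition of agonist-driven VDR signalling is scored in VDR-bla cells: 3 nM final 1alpha,25-dihydroxyvitamin D3 plus compound, 16 h at 37C, then beta-lactamase detection by FRET substrate fluorescence after 2 h.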

[9] = target: Peroxisome proliferator-activated receptor delta (Homo sapiens) (UniProt Q03181); test: qHTS assay to identify small molecule antagonists of the peroxisome proliferator-activated receptor delta (PPARd) signaling pathway (AID 743215; active means well fitted inhibition curve with a large enough effect in the signal ratio in the repeat runs, not every such curve was filed as active; the % refers to the signal ratio;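 further: cells stimulated with agonist L165041 at 300 nM final during compound exposure; series mostly up to about 62 µM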)
Summary of the method: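 Plated HEK293H PPARd-bla cells rested 5 h at 37 C and 5% CO2. Compound, then agonist L165041 at 300 nM final, was added; 17 h at 37 C followed. Substrate loading, 2 h room temperature, fluorescence measured.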

[10] = target: Peroxisome proliferator-activated receptor delta (Homo sapiens) (UniProt Q03181); test: qHTS assay to identify small molecule agonists of the peroxisome proliferator-activated receptor delta (PPARd) signaling pathway (AID 743212; calls by dose curve)
Summary of the method: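 Read-out: beta-lactamase FRET fluorescence after 2 h room-temperature incubation with LiveBLAzer B/G substrate. Cells were HEK293H carrying a UAS-bla reporter for PPARd, treated at 37 C with DMSO-dissolved compounds.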
On the % scale 0 is the no-effect control and ±100 the full control effect.

Chain of Bile acid receptor (Homo sapiens) (Q96RI1 whole entry, looked up): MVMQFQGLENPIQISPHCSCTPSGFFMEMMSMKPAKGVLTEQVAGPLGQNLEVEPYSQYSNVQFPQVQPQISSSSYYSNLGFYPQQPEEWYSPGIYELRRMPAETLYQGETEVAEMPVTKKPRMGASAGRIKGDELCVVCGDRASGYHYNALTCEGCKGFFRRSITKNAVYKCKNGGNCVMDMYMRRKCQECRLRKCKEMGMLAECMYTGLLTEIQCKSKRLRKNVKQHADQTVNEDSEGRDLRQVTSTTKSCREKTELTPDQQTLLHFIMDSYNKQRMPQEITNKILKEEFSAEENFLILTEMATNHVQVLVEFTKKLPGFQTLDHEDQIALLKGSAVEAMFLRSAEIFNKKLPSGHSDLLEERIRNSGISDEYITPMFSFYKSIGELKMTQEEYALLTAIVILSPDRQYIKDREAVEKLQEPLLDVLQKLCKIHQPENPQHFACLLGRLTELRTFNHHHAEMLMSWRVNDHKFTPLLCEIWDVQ
Chain of Vitamin D3 receptor (Homo sapiens) (P11473 whole entry, looked up): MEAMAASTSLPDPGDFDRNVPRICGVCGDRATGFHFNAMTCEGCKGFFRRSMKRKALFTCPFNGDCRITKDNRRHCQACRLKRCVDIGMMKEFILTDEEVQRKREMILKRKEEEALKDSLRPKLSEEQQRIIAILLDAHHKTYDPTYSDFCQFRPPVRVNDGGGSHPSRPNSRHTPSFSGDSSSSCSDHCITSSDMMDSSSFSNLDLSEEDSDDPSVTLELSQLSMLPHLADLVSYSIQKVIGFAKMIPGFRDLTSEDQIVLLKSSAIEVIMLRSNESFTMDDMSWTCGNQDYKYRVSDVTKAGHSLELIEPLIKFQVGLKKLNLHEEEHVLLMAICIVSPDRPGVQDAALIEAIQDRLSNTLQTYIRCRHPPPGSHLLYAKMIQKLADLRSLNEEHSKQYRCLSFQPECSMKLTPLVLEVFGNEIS
Chain of Peroxisome proliferator-activated receptor delta (Homo sapiens) (Q03181 whole entry, looked up): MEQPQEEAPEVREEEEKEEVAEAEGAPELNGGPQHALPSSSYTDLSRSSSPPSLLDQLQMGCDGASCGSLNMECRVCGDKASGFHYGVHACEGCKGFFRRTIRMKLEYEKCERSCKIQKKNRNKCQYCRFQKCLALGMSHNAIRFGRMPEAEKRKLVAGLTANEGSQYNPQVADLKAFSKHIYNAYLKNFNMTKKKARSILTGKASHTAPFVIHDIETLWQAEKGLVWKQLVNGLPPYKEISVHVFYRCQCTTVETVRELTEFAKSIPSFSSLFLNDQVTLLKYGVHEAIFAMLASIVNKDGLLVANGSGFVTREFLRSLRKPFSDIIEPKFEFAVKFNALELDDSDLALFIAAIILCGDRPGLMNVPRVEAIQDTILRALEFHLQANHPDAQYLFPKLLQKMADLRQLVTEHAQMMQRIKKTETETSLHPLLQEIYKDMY

Cc1c(-c2cccnc2)c2ccccc2n1CCCCC(=O)O
inactive: Potency [1] | Potency [2] | outcome [3] | Potency [4] | outcome [5] | Potency [6] | outcome [7] | outcome [8]

OCCc1ccncc1
inactive: Potency [1] | Potency [2] | outcome [3] | Potency [4] | outcome [5] | Potency [6] | outcome [7] | outcome [8]

N#Cc1ccc(CC(=O)c2cccc(C(F)(F)F)c2)cc1
inactive: Potency [1] | Potency [2] | outcome [9] | Potency [4] | Potency [6] | outcome [7]

O=C1c2ccccc2C(=O)C1c1ccc2cc(S(=O)(=O)O)cc(S(=O)(=O)O)c2n1
inactive: Potency [1] | Potency [2] | outcome [9] | Potency [6]

COC(=O)C(C)(C)C
inactive: Potency [1] | Potency [2] | outcome [3] | Potency [4] | outcome [5] | Potency [6] | outcome [7] | outcome [8]

O=C(C1CCCCC1)N1CC(=O)N2CCCc3ccccc3C2C1 (configuration not stated)
inactive: Potency [1] | Potency [2] | outcome [9] | Potency [4] | Potency [6]

CC(C)CC(C)(C)C
inactive: Potency [1] | Potency [2] | outcome [9] | Potency [4] | outcome [7] | outcome [8]

CCc1ccc(C(=O)C(C)CN2CCCCC2)cc1 (configuration not stated)
inactive: Potency [1] | Potency [2] | outcome [9] | outcome [7]

CCCCCCCCC(=O)OCC(C)OC(=O)CCCCCCCC (configuration not stated)
inactive: Potency [1] | Potency [2] | outcome [9] | Potency [4] | outcome [7] | outcome [8]

Nc1nc(Cl)nc2c1ncn2[C@H]1C[C@H](O)[C@@H](CO)O1
inactive: Potency [1] | Potency [2] | outcome [9] | Potency [4] | Potency [6] | outcome [7] | outcome [8]

O=c1[nH][nH]c2ccccc12
inactive: Potency [1] | Potency [2] | outcome [9] | outcome [3] | Potency [4] | outcome [5] | Potency [6] | outcome [7] | outcome [8]

C=Cc1ccc(C=C)cc1
inactive: Potency [1] | Potency [2] | outcome [9] | outcome [3] | outcome [5] | Potency [6] | outcome [7]

O=C(O)CCc1nc2ccccc2[nH]1
inactive: Potency [1] | Potency [2] | outcome [9] | Potency [4] | Potency [6]

Cc1c(Cl)cccc1Nc1ccccc1C(=O)O
inactive: Potency [1] | Potency [2] | outcome [3] | Potency [4] | outcome [5] | Potency [6]

O=[N+]([O-])c1cccc(I)c1
inactive: Potency [1] | Potency [10] | Potency [4] | Potency [6] | outcome [7]

CC(CC(C#N)(c1ccccc1)C(C)C)N(C)C (configuration not stated)
inactive: Potency [1] | Potency [2] | outcome [3] | Potency [4] | outcome [5] | Potency [6]

COc1cc(CNC(=O)CCCC/C=C/C(C)C)ccc1O
inactive: Potency [1] | Potency [2] | outcome [9] | Potency [4] | outcome [5] | outcome [8]

O=Cc1ccc([N+](=O)[O-])cc1
inactive: Potency [1] | Potency [2] | outcome [9] | Potency [4] | Potency [6] | outcome [7] | outcome [8]

Sc1nc(S)nc(S)n1
inactive: Potency [1] | Potency [2] | outcome [9] | outcome [3] | Potency [4] | outcome [5] | Potency [6] | outcome [7]

CCC(CC)C(=O)O
inactive: Potency [1] | Potency [2] | outcome [9] | Potency [4] | Potency [6] | outcome [7] | outcome [8]

CC(C)(C)c1cc(C=O)cc(C(C)(C)C)c1O
inactive: Potency [1] | Potency [2] | outcome [3] | Potency [4] | outcome [5] | Potency [6] | outcome [7] | outcome [8]

CCCCCCCCCCCCCCCCN
inactive: Potency [1] | Potency [2] | outcome [9] | outcome [3] | Potency [4] | outcome [5] | Potency [6] | outcome [7] | outcome [8]

CC(C)(C)NCC(O)COc1ccc(NC(=O)NC2CCCCC2)cc1 (configuration not stated)
inactive: Potency [1] | Potency [2] | outcome [9] | outcome [3] | Potency [4] | outcome [5] | Potency [6] | outcome [7] | outcome [8]

COC=O
inactive: activity change, negative = cytotoxicity [1] -28.1% [at 5.95 µM] | activation [10] -8.76% [at 5.95 µM] | viability change, negative = cytotoxic [4] 22% [at 5.95 µM] | activity change, negative = cytotoxicity [6] 10.8% [at 5.95 µM]

CCCCC(CC)COCCC#N (configuration not stated)
inactive: Potency [1] | Potency [10] | Potency [4] | Potency [6] | outcome [7]

C[Si](C)(C)O[Si](C)(C)O[Si](C)(C)C
inactive: Potency [1] | Potency [2] | outcome [9] | Potency [4] | Potency [6] | outcome [7] | outcome [8]

CC(C)(C)c1ccc(CCC=O)cc1
inactive: Potency [1] | Potency [2] | outcome [9] | outcome [3] | outcome [5] | Potency [6] | outcome [7]

O=C(Nc1ccc2c(c1)Cc1ccccc1-2)C(F)(F)F
inactive: Potency [1] | Potency [2] | outcome [3] | Potency [4] | outcome [5] | Potency [6] | outcome [7] | outcome [8]

C/C(=C\C(C)CC(C)CC(C)C)C1CC(=O)OC1=O (configuration not stated)
inactive: Potency [1] | Potency [2] | outcome [9] | Potency [4] | outcome [7]

CC(C)Cc1nccs1
inactive: Potency [1] | Potency [2] | outcome [9] | outcome [3] | Potency [4] | Potency [6] | outcome [7] | outcome [8]

CCCCCCCCCC(C)C=O (configuration not stated)
inactive: Potency [1] | Potency [2] | outcome [3] | Potency [4] | outcome [5] | Potency [6] | outcome [7] | outcome [8]

O=C(O)CNc1ccccc1
inactive: Potency [1] | Potency [10] | Potency [4] | outcome [5] | Potency [6] | outcome [7] | outcome [8]

Cc1cc(N)n(-c2ccccc2)n1
inactive: Potency [1] | Potency [2] | outcome [9] | Potency [4] | Potency [6] | outcome [7] | outcome [8]

CC(=O)Nc1cccc(N)c1
inactive: Potency [1] | Potency [2] | outcome [9] | Potency [4] | outcome [5] | outcome [7] | outcome [8]
